Results filed as inconclusive are left out. Values without a mark were called inactive. The source made the active and inactive calls. The call rests on the fitted dose curve; in most records, active means well fitted cell-killing curve with a large enough effect in the repeat runs; inconclusive means weak or mixed curves, or effect the other way; inactive means no such curve, though single readings can be large or run the other way.
On the % scale 0 is the no-effect control and ±100 the full control effect.

This assay can be described thus: qHTS assay to identify small molecule antagonists of the glucocorticoid receptor (GR) signaling pathway - cell viability counter screen (AID 720693). Further: nearly all actives have a fitted effect of over 55% in size. Particulars: GR-bla HeLa viability, CellTiter-Glo luminescence, 18 h, with 5 nM dexamethasone present; series mostly up to 58.5 µM. The text has this: National Center for Advancing Translational Sciences [NCATS]
NIH Chemical Genomics Center [NCGC]
U.S. Environmental Protection Agency [EPA]
National Institutes of Environmental Health Sciences [NIEHS]
National Toxicology Program [NTP]
U.S. Food and Drug Administration [FDA]
The Glucocorticoid receptor (GR) is one of the members of the nuclear receptor family of ligand-dependent transcription factors. GR plays a critical role in carbohydrate, protein and lipid metabolisms and programmed cell death. CellSensor GR-bla HeLa cell line (Invitrogen) contains a beta-lactamase reporter gene under the control of the glucocorticoid response element stably integrated into HeLa cells, a cervical cancer cell line that expresses glucocorticoid receptor. The activation of the reporter gene under culture conditions can be detected by fluorescence intensity. This cell line has been used to screen the Tox21 10K compound library and to identify the compounds that inhibit the GR signaling. The cytotoxicity of the Tox21 compound library against the GR-bla HeLa cell line was tested in parallel by measuring the cell viability using CellTiter-Glo assay in the same wells.
Tox21 Assay Protocol Summary:
The GR-bla HeLa cells were dispensed at 1500 cells/5 ul/well in 1536-well black wall/clear bottom plates using a Multidrop Combi (ThermoFisher Scientific, Waltham, MA) dispenser. After the assay plates were incubated at a 37 C/5% CO2 incubator for 4 hours, 23 nL of compounds dissolved in DMSO, positive controls or DMSO only was transferred to the assay plate by a pintool station (Kalypsys, San Diego, CA), followed by addition of 1 uL of dexamethasone (5 nM, final concentration in the well). The plates were incubated at 37 C for 18 hours. After 1 uL of LiveBLAzerTM B/G FRET substrate was added using a Flying Reagent Dispenser (Aurora Discovery, San Diego, CA), the plates were incubated at room temperature (RT) for 2 hours, and fluorescence intensity was measured by an Envision plate reader (PerkinElmer, Shelton, CT). After measurement of bla assay, 3 ul CellTiter-Glo (Promega, Madison, WI) was added to measure the cytotoxicity and the plates were then incubated at RT for 30 min. The luminescence was measured using a ViewLux (Perkin Elmer) plate reader.
Turning to `Cc1c(I)c(=O)n(-c2ccccc2)n1C`, the outcome was inactive. With `O=C(O)C(=O)Cc1ccccc1`, the result was inactive.

`Cc1ccc(S(=O)(=O)O)c(C)c1`: the molecule was called inactive. Turning to `CC(S)C(=O)NCC(=O)O` (stereo not given), the call was inactive.

For `CC(C)C[C@H](NC(=O)CNC(=O)[C@H](Cc1ccc(O)cc1)NC(=O)[C@H](CO)NC(=O)[C@H](Cc1c[nH]c2ccccc12)NC(=O)[C@H](Cc1cnc[nH]1)NC(=O)[C@@H]1CCC(=O)N1)C(=O)N[C@@H](CCCN=C(N)N)C(=O)N1CCC[C@H]1C(=O)NCC(N)=O` (stereo in doubt), the molecule was called inactive. As for `O=C(O)c1cc(Cl)cc([N+](=O)[O-])c1Cl`, the molecule was called inactive. As to `CC(C)CCCCOC(=O)c1ccccc1C(=O)OCCCCC(C)C`, the molecule was called inactive. On the same count and under the same terms, for `CC(C)C(=O)OCCc1ccccc1` the value was “inactive”; for `C=Cc1ccccn1`, “inactive”.

Consider `C[C@@H](O)[C@H]1C(=O)N2C(C(=O)O)=C(SCCN=CN)C[C@H]12`, for which the call was inactive.

For `COc1nccnc1NS(=O)(=O)c1ccc(N)cc1`, the molecule was classed as inactive.

As to `C=CCCCCCCCCCCCC`, the molecule was classed as inactive.

`COc1cc2c(cc1OC)[C@@H]1CC(=O)[C@@H](CC(C)C)CN1CC2`: the molecule was classed as inactive.

On to `CC1COc2ccccc2N1` (stereo not given), for which the outcome was inactive.

Regarding `COc1ccc(OC)c(Cl)c1`, the result was inactive.

In the case of `C=C(C)C(=O)OCCOP(=O)(O)OCCOC(=O)C(=C)C`, the molecule was called inactive. Still for that read-out and setting: for `CC(=C(CCOC(=O)C(C)C)SSC(CCOC(=O)C(C)C)=C(C)N(C=O)Cc1cnc(C)nc1N)N(C=O)Cc1cnc(C)nc1N` the value was “inactive”; for `CCCCCCCCCCCCCC`, “inactive”; for `CCOC(=O)[C@H](CCc1ccccc1)N[C@@H](C)C(=O)N1C(=O)N(C)C[C@H]1C(=O)O`, “inactive”. Still for that read-out and setting: to `CCCCCCCCCCl` belongs “inactive”. Still for that read-out and setting: to `CCCC(=O)C(C)=O` belongs “inactive”.

In the case of `c1ccc2nccnc2c1`, the molecule was called inactive. As for `CC(=O)/C=C/C1C(C)=CCC(C)C1(C)C` (stereo not given), the outcome was inactive.

For `On1nnc2ccccc21`, the result was inactive. Still for that read-out and setting: to `CCCN1C[C@H](CSC)C[C@@H]2c3cccc4[nH]cc(c34)C[C@H]21` belongs “inactive”; to `ClCCCl`, “inactive”. On to `NC(CO)C(=O)NNCc1ccc(O)c(O)c1O` (stereo not given), for which the outcome was inactive. As for `CC(=O)N[C@@H](CCC(=O)O)C(=O)O`, the molecule was called inactive. Turning to `O=S(O)(O)=S`, the viability change, negative = cytotoxic is -8.56% [at 7.04 µM]. `COC(=O)CCc1ccc(OCC(O)CNC(C)C)cc1` (stereo not given): the molecule was called inactive. Still for that read-out and setting: to `CC(C)NCC(O)COc1ccc(COCCOC(C)C)cc1` (stereo not given) belongs “inactive”; to `CN(C)CCOCCO`, “inactive”. Same read-out and setting: to `O=C1CCCC(=O)O1` belongs “inactive”. Still for that read-out and setting: to `O=C(CCNNC(=O)c1ccncc1)NCc1ccccc1` belongs “inactive”. On to `CCN(CC)CC(=O)Nc1c(C)cccc1C`, for which the molecule was classed as inactive. Consider `NNc1nnc(NN)c2ccccc12`, for which the call was inactive. Same read-out and setting: for `N[C@@H](CCC(=O)Nc1ccc([N+](=O)[O-])cc1)C(=O)O` the value was “inactive”; for `CCc1ccc(C=O)cc1`, “inactive”.

Take `C=C(C)C(=O)OCC(C)(C)COC(=O)C(=C)C`: the molecule was classed as inactive.

For `Nc1ccc2cc(S(=O)(=O)O)cc(O)c2c1`, the molecule was classed as inactive.
